Assay in all cases: NCI-60 one-dose screen, 48 h (100 = growth as untreated, 0 = no growth, -100 = all killed)
What all share (settings): 10 µM unless noted

For experiment [1], the system named is NCI-H23 lung.
Experiment [2] deals with NCI-H226 lung.
Experiment [3] deals with NCI-H322M lung.
For experiment [4], the system named is HOP-62 NSCLC.
In experiment [5] the test system is NCI-H460 lung.
For experiment [6], the system named is HOP-92 NSCLC.
For experiment [7], the system named is A549/ATCC NSCLC.
Experiment [8] deals with 786-0 renal.
Experiment [9] deals with COLO 205 colon.
The test system of experiment [10] is DU-145 prostate.
Experiment [11] relates to K-562 leukemia.
The test system of experiment [12] is MALME-3M melanoma.
Experiment [13] deals with MDA-MB-231 breast.
For experiment [14], the system named is RXF 393 renal.
Experiment [15] deals with SF-268 CNS.
Experiment [16] relates to SF-539 CNS.
Experiment [17] concerns UACC-257 melanoma.
For experiment [18], the system named is M14 melanoma.
Experiment [19] has as its system SF-295 CNS.

About 83,000 compounds went through this panel and 20% of them were active in at least one assay; those are over-represented in the sample as a whole.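 Percent growth is the endpoint: 0 to 100 indicates growth inhibition (40 means 60% inhibition), 0 means no net growth, and negative values indicate cell death.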 Unmarked numbers belong to inactive results. The source made the active and inactive calls. Rule for the calls: active = growth percent below 10; inactive = the rest.

8 compounds from PubChem BioAssay (NCI) can be followed below.

As to `CCCCCCCCCCNCCSS(=O)(=O)O`, the growth in experiment [1] was 86.2%; in experiment [2], 102%; in experiment [3] it was 76.7%; in [4], 100%; in experiment [5], -62.7% (active); in experiment [6], 93.3%. Further, the growth in experiment [7] was 69.7%; in experiment [8], 87.6%; in [9], 116%; in [10], 73.3%; in [11] it was 6.77% (active); in experiment [12] it was 106%. For the same compound, the growth in [13] was 76.3%; in experiment [14], 104%; in [15], -35.9% (active); in [16], 99.3%; in experiment [17], 101%; in [18], 34.3%.
As to `COc1c(Br)cc(C(c2cc(Br)c(OC)c(Br)c2)c2ccccc2C(=O)O)cc1Br`, the growth was 97.3% in experiment [1]; 99.8% in experiment [2]; 102% in [3]; 94.1% in experiment [4]; 105% in experiment [5]; 55.7% in [6]. For the same compound, the growth in experiment [7] is 98.7%; in [8] it was 100%; in experiment [9] it was 110%; in experiment [10], 111%; in experiment [11], 89.6%; in experiment [12], 91.3%. In addition, the growth in [13] was 102%; in [14] it was 107%; in experiment [15], 98.8%; in [19], 96%; in experiment [16] it was 92.2%; in experiment [18], 95.4%.
In the case of `COc1cccc(CCN2C(=O)CCC3=C2CCC3=O)c1`, the growth in [1] was 96.9%; in experiment [2] it was 97.4%; in [3] it was 101%; in experiment [4], 102%; in experiment [5], 115%; in experiment [6] it was 86%. The growth in [7] was 112%; in experiment [8] it was 97.6%; in [9] it was 108%; in experiment [10] it was 114%; in experiment [11], 106%; in [12], 100%. The growth is 78.2% in [13]; 112% in [14]; 119% in experiment [15]; 97.6% in [19]; 97.8% in [16]; 83.8% in experiment [18].
With `COc1cc(-c2nnc(-c3nc(-c4cc(OC)c(OC)c(OC)c4)n4ccccc34)o2)ccc1N`, the growth was 67.7% in [1]; 83% in experiment [2]; 83.1% in experiment [3]; 89% in experiment [4]; 68.3% in experiment [5]; 29.2% in experiment [6]. Besides, the growth in experiment [7] is 28.2%; in experiment [8], 68.6%; in [9], 88.7%; in experiment [10], 85.4%; in experiment [11] it was 64.7%; in [12], 86.5%. In addition, the growth in experiment [13] is 84.4%; in experiment [14], 84.4%; in experiment [15] it was 83.6%; in [16], 98.8%; in experiment [17] it was 93.2%; in [18] it was 80.3%.
Regarding `FCc1ncc(-c2ccc(C(F)(F)F)cc2)c(NC2CCCCCC2)n1`, the growth in experiment [1] was 10.9% [100 µM]; in [2], 34.4% [100 µM]; in [3] it was 36.3% [100 µM]; in experiment [4], 31.2% [100 µM]; in [5], -28.9% [100 µM] (active); in [6], -31.7% [100 µM] (active). Further, the growth in experiment [7] is 7.62% [100 µM] (active); in [8], -13.7% [100 µM] (active); in [9], -21% [100 µM] (active); in experiment [10], -27.6% [100 µM] (active); in experiment [11], -2.97% [100 µM] (active); in experiment [12] it was -16.9% [100 µM] (active). Moreover, the growth in [13] was 0% [100 µM] (active); in experiment [14], 1.22% [100 µM] (active); in experiment [15] it was -0.671% [100 µM] (active); in experiment [19] it was -40.9% [100 µM] (active); in experiment [17] it was -6.1% [100 µM] (active); in experiment [18] it was 2.44% [100 µM] (active).
For the compound `COc1cccc(C=Nc2cc(C(C)C)c(O)cc2C)c1O`, the growth in experiment [1] was 95.2%; in experiment [2], 93%; in [3] it was 95.3%; in experiment [4], 95%; in experiment [5], 107%; in [6], 82.3%. Further, the growth is 109% in experiment [7]; 106% in [8]; 98.6% in experiment [9]; 114% in experiment [10]; 107% in experiment [11]; 106% in [12]. For the same compound, the growth in experiment [13] is 88.9%; in [14] it was 104%; in experiment [15], 92.1%; in experiment [16], 91.7%; in experiment [17] it was 111%; in experiment [18], 106%.
On to `COc1cccc(/C=C2\Cc3ccccc3C2=O)c1`, for which the growth was 106% in experiment [1]; 107% in [2]; 110% in experiment [3]; 96.4% in experiment [4]; 105% in experiment [5]; 85.7% in experiment [6]. In addition, the growth in [7] is 87%; in [8], 101%; in experiment [9], 115%; in experiment [10] it was 104%; in experiment [11] it was 93.8%; in experiment [12], 97%. Also, the growth in experiment [13] is 104%; in [14], 103%; in experiment [15] it was 109%; in experiment [19] it was 94.6%; in experiment [16], 101%; in experiment [18] it was 109%.
`COC(=O)[C@H](Cc1cn(C)cn1)NC(=O)[C@@H](NC(=O)Nc1cc(C(F)(F)F)cc(C(F)(F)F)c1)C(C)C`: the growth in experiment [1] is -77.2% [100 µM] (active); in experiment [2], -52.3% [100 µM] (active); in [3], -90.4% [100 µM] (active); in [4], -98.6% [100 µM] (active); in experiment [5], -45.9% [100 µM] (active); in experiment [6], -96.6% [100 µM] (active). For the same compound, the growth in experiment [7] is -73% [100 µM] (active); in experiment [8] it was -90.6% [100 µM] (active); in experiment [9], -94.4% [100 µM] (active); in [10] it was -97.1% [100 µM] (active); in experiment [11] it was -53.5% [100 µM] (active); in experiment [12], -90.5% [100 µM] (active). Besides, the growth in experiment [13] is -90.2% [100 µM] (active); in [14], -83.3% [100 µM] (active); in experiment [15], -89.4% [100 µM] (active); in experiment [19], -91% [100 µM] (active); in experiment [17] it was -95.9% [100 µM] (active); in [18], -92.8% [100 µM] (active).
